From PubChem BioAssay come the findings set out here.

The subject of assay [1] is TRPC4 beta (transient receptor potential cation channel C4), mouse. Description: TRPC4 cation channel opening, retest – cell-based, Fluo4 calcium, HEK293 TRPC4beta/mu-opioid, duplicates, 10 µM, confirmation (AID 2426;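 active = fluorescence ratio normalized to control raised more than 50% in primary screen plus both repeat runs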;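 as to activation: percent rise of integrated ratio over buffer wells lacking compound which define 0%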). The following applies: Fluo4 calcium fluorescence, at 10 µM; active compounds read high.
The test system of assay [2] is transient receptor potential cation channel C4 beta (TRPC4), mouse. Briefly: TRPC4 cation channel opening, second retest – cell-based, second round, Fluo4, HEK293 TRPC4beta/mu-opioid, 1 µM, confirmation (AID 2461;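 active = primary screen active and over 50% activation in each of two duplicate runs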;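 as to activation: 0% = wells without test compound as baseline of integrated fluorescence ratio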). The settings on record: Fluo4 calcium fluorescence, at 1 µM; active compounds read high.
Assay [3] concerns TRPC4 (transient receptor potential cation channel C4 beta), mouse. Briefly: potentiation of DAMGO EC20 TRPC4 response – cell-based, second round, Fluo-4, HEK293 TRPC4beta/mu-opioid, 1 µM, confirmation (AID 2554;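 active = primary screen hit whose fluorescence ratio, in both repeats, exceeds the weak agonist control mean by 3 SD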). The settings on record: DAMGO EC20, Fluo-4 calcium flux, at 1 µM; active compounds read high.
For assay [4], the system named is TRPC4 beta (transient receptor potential cation channel C4), mouse. Briefly: potentiation of DAMGO EC20 TRPC4 response – cell-based, Fluo-4, HEK293 TRPC4beta/mu-opioid, confirmation (AID 2555). The settings on record: DAMGO EC20, Fluo-4 calcium flux, at 10 µM; active compounds read high. Background: Calcium assays in cells follow changes in intracellular calcium, usually with a dye or a luminescent sensor.

The target in assay [5] is Short transient receptor potential channel 4 (Mus musculus) (UniProt Q9QUQ5). Description: blockers of DAMGO-evoked TRPC4 calcium flux – cell-based, Fluo4, HEK293 TRPC4beta/mu-opioid, confirmation (AID 2636;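 active = calcium signal cut by more than 3 SD below the full-agonist control yet still positive, in both repeats and the earlier primary screen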). The following applies: at 10 µM; active compounds read high.
Chain of Short transient receptor potential channel 4 (Mus musculus) (Q9QUQ5 whole entry, looked up): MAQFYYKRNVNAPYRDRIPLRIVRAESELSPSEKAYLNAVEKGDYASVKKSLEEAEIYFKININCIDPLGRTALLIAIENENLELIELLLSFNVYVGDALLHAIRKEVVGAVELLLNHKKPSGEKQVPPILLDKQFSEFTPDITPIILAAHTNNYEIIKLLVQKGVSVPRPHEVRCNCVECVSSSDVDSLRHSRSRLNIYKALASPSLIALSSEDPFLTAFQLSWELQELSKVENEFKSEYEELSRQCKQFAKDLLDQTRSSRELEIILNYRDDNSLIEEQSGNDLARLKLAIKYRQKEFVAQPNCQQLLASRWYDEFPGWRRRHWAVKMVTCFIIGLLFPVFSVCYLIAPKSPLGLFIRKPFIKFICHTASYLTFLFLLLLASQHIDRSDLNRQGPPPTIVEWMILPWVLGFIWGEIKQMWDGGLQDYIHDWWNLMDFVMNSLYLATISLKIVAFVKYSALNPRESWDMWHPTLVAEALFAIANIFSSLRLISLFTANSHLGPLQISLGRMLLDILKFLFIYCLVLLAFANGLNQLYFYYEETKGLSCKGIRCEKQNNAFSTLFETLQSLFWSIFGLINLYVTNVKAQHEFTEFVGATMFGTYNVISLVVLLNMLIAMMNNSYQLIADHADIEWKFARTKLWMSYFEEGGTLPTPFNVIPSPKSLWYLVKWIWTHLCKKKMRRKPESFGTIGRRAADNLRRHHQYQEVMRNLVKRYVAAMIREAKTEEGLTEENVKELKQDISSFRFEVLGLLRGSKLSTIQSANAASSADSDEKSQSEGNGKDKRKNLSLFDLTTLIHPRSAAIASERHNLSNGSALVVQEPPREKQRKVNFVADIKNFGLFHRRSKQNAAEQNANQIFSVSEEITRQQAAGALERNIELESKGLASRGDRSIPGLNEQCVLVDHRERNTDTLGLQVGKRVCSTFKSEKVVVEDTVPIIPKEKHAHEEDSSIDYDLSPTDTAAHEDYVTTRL
Assay [6] has the same target. Description: blockers of DAMGO-evoked TRPC4 calcium flux – cell-based, second round, Fluo4, HEK293 TRPC4beta/mu-opioid, 1 µM, confirmation (AID 2637;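 active = calcium signal ratio cut to more than 3 SD under the fully stimulated control mean yet still positive, in both repeats and the primary screen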). The settings on record: at 1 µM; active compounds read high.
Assay [7] shares this target. Briefly: potentiation of DAMGO-evoked TRPC4 calcium signal – cell-based, HEK293 TRPC4/mu-opioid, Fluo-4 calcium, EC20 DAMGO, dose response (AID 434941;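 active = earlier screen potentiator hit that boosts the TRPC4 ion channel at some dose, with a dose response; inactive = no potentiation, no dose response, or not a prior hit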;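 also: calcium entry triggered by an EC20 dose of DAMGO at the co-expressed mu-opioid receptor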).
Assay [8] has the same target. Briefly: block of DAMGO-driven TRPC4 calcium entry – cell-based, HEK293 TRPC4/mu-opioid, Fluo-4 calcium, dose response (AID 434942;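 active = primary screen inhibitor hit that blocks the TRPC4 channel at some tested dose, yielding a dose curve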).
Assay [9] deals with Short transient receptor potential channel 6 (Mus musculus) (UniProt Q61143). Briefly: TRPC6 blockade by TRPC4 inhibitor hits – cell-based, HEK293, membrane potential dye, duplicate, selectivity assay for TRPC4 inhibitor project, confirmation (AID 434948;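 active = active in primary screen and both duplicates, each dropping signal beyond three positive-control SD with fluorescence still positive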). The following applies: HEK293 TRPC6, membrane potential dye fluorescence, at 10 µM, stimulated with maximal-effect acetylcholine; active compounds read high.
Chain of Short transient receptor potential channel 6 (Mus musculus) (Q61143 whole entry, looked up): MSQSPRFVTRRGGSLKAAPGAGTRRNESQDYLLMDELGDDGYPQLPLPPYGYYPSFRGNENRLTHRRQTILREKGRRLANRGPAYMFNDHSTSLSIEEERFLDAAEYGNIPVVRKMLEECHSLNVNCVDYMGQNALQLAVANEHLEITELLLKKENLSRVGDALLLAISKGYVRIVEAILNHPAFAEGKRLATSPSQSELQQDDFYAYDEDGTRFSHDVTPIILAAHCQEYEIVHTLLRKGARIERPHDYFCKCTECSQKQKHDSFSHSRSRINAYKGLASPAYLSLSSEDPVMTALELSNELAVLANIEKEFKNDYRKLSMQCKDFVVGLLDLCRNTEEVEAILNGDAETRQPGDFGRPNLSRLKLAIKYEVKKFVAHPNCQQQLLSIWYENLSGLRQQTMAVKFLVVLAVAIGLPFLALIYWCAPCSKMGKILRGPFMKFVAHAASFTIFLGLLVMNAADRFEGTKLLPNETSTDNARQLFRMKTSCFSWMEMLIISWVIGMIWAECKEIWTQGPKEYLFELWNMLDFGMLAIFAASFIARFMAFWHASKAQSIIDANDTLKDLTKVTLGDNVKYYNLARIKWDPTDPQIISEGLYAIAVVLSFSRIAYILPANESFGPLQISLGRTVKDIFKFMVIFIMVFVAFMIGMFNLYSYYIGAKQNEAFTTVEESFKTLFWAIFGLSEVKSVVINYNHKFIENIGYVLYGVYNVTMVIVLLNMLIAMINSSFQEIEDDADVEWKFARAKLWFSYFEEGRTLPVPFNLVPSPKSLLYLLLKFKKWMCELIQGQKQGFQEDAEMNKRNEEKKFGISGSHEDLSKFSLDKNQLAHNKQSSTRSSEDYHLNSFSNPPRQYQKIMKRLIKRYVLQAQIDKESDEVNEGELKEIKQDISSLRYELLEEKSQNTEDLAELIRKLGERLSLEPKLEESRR

The target is the same in assay [10]. Briefly: TRPC6 opening by TRPC4 activator hits – cell-based, HEK293, membrane potential dye, duplicate, selectivity assay for TRPC4 activator project, confirmation (AID 434950;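 active = membrane potential signal rise above negative control mean plus 3 SD in both duplicates, also active in the earlier TRPC4 screen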;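 as to activation: 0% = buffer only wells and 100% = acetylcholine maximal-effect wells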). The settings on record: HEK293 TRPC6, membrane potential fluorescence, at 10 µM; activation: active compounds read high; outcome: activation.
The target is the same in assay [11]. Briefly: positive modulators of mouse TRPC6 channel – HEK293 cells, membrane potential dye, duplicate, selectivity assay for TRPC4 potentiator project, confirmation (AID 434952;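 active = compound raising the membrane signal above positive-control mean plus 3 SD in both repeats, and a primary screen hit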). The following applies: HEK293 TRPC6, membrane potential dye fluorescence, at 10 µM, maximal acetylcholine added after compound; active compounds read high.
The target of assay [12] is Short transient receptor potential channel 4 (Mus musculus) (UniProt Q9QUQ5). Description: calcium flux activators in TRPC4/5HT1a cells, counter-screen for TRPC4 activator project, cell-based, second counter screen, HEK293 TRPC4/5HT1a, Fluo-4 (AID 434977;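 active = calcium signal rise above buffer-control mean plus 5 SD in both duplicates, and also a hit in the primary screen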;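 as to activation: plate controls were assay buffer for no effect and maximal serotonin response for full effect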). The settings on record: Fluo-4 calcium flux, at 10 µM; active compounds read high.
Assay [13] can be described thus: serotonin-gated TRPC4 signal block – cell-based, second counter screen, HEK293 TRPC4/5HT1a, Fluo-4, counter-screen for TRPC4 inhibitor project, confirmation (AID 434978;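 active = primary screen active whose calcium signal fell more than 3 SD beyond the full-serotonin control mean in both duplicate plates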;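 also: serotonin given first at submaximal then at maximal dose after compound preincubation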). The following applies: Fluo-4 calcium flux, at 10 µM, serotonin added to trigger calcium flux; active compounds read high. In general terms: A counterscreen serves to expose hits that act by an unwanted route or on another target.

Assay [14] deals with TRPC4 (mouse), co-expressed with 5HT1a in HEK293. Briefly: enhancement of serotonin-evoked TRPC4 response – cell-based, second counter screen, HEK293 TRPC4/5HT1a, Fluo-4, counter-screen for TRPC4 potentiator project, confirmation (AID 434979;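 active = signal rise over 3 SD above mean of control wells given weak agonist, in both repeats and first screen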). The following applies: Fluo-4 calcium flux, at 10 µM, serotonin added at its EC20 dose; active compounds read high.
Assay [15] can be described thus: nonspecific calcium rise without TRPC4 – cell-based, HEK293 mu-opioid receptor line, counter-screen for TRPC4 activator project, confirmation (AID 449723;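 active = hit in primary screen, with calcium signal over 5 SD above buffer well mean in both duplicates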;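 also: counter screen cells carry the mu-opioid receptor alone and lack TRPC4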). The settings on record: HEK293 mu-opioid cells, Fluo-4 calcium fluorescence, at 10 µM; active compounds read high.
Assay [16] is described as follows: nonspecific potentiation of DAMGO calcium response – cell-based, HEK293 mu-opioid receptor line, counter-screen for TRPC4 allosteric potentiator project, confirmation (AID 449724;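 active = calcium signal rise more than 3 SD above the low-dose agonist control mean, in both duplicate plates and the primary screen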;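 also: HEK293 cells carrying mu-opioid receptor only with no TRPC4 channel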). The settings on record: HEK293 mu-opioid receptor cells, Fluo-4 calcium flux, at 10 µM, compound added before EC20 DAMGO stimulus; active compounds read high.

For part of these data: Potency and affinity values are given separately. Activity calls are given as the source filed them.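 The calls were made as follows, unless noted: active = primary screen hit whose calcium fluorescence ratio, in both repeats, exceeds the weak agonist control mean by 3 SD; inactive = the rest.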

Take `Cc1ccc(C)c(S(=O)(=O)N2CCN(C(=O)CCc3nc4ccccc4c(=O)[nH]3)CC2)c1`: the activation in assay [1] is 153% (active); in [10], 39% (active); in assay [12] it was 25.2% (active). For the same compound, the outcome in assay [2], in [3], in assay [4], in [5], in assay [6] and in [7] was inactive. Also, the result in assay [8], in assay [9], in [11], in assay [13], in [14] and in [15] was inactive. Moreover, the outcome in assay [16] was inactive.
With `COc1ccc(C(CNC(=O)c2cccc(NS(=O)(=O)c3ccc(C)c(F)c3)c2)N(C)C)cc1` (stereo not given), the activation in assay [1] is 135% (active); in assay [10], 28.5% (active). Moreover, the outcome in assay [2], in [3], in assay [4], in assay [5], in assay [6] and in assay [7] was inactive. For the same compound, the outcome in assay [8], in assay [9], in assay [11], in assay [12], in assay [13] and in assay [14] was inactive. Also, the outcome in assay [15] and in [16] was inactive.
Turning to `Cc1ccc2[nH]c3c(=O)n(CCc4cnc[nH]4)cnc3c2c1`, the activation was 126% (active) in assay [1], 27.5% (active) in [10] and 33.2% (active) in [12]. For the same compound, the result in assay [2], in assay [3], in assay [4], in assay [5], in assay [6] and in assay [7] was inactive. The outcome in assay [8], in assay [9], in assay [11], in [13], in [14] and in assay [15] was inactive. The result in assay [16] was inactive.
In the case of `CN(C)C(CNC(C(=O)Nc1ccc(F)cc1)c1ccccc1)c1ccccc1` (stereo not given), the activation is 126% (active) in assay [1] and 68% (active) in assay [2]. Also, the outcome in assay [3], in [4], in assay [5], in [6], in [7] and in assay [8] was inactive. In addition, the compound was classed as inactive in [9], in [10], in assay [11], in assay [12], in assay [13] and in assay [14]. Besides, the outcome in assay [15] and in [16] was inactive.
On to `CC1(c2ccc(Cl)cc2Cl)OCC(Cn2ccnc2)O1` (stereo not given), for which the activation in [1] is 89% (active); in assay [10] it was 48.5% (active); in assay [12], 19.9% (active). Further, the outcome in assay [2], in assay [3], in [4], in [5], in assay [6] and in assay [7] was inactive. In addition, the result in [8], in assay [9], in assay [11], in assay [13], in assay [14] and in assay [15] was inactive. Further, the outcome in [16] was inactive.
Take `O=C1/C(=C\c2cc(Cl)c(O)c(Cl)c2)SC(=S)N1Cc1ccccc1`: the activation in [1] was 118% (active); in assay [10], 1320% (active); in assay [12] it was 105% (active); in assay [15], 248% (active); in assay [16], 3240% (active). Further, the outcome in assay [2], in [3], in assay [5], in assay [6], in [7] and in assay [8] was inactive. Moreover, the compound was called inactive in assay [9] and in assay [13]. For the same compound, the potentiation is 43% (active) in assay [4] and 27.4% (active) in [14]. The potentiation, percent of control in assay [11] was 640% (active).
As to `CCCCN(CC)CCCNC(=O)Cn1nc(Cc2ccncc2)c2ccccc2c1=O`, the activation in assay [1] is 162% (active); in [2] it was 120% (active); in [10], 31.5% (active); in assay [12], 53.7% (active). Besides, the outcome in [3], in assay [4], in assay [5], in assay [6], in assay [7] and in assay [8] was inactive. Moreover, the outcome in assay [9], in [11], in assay [13], in [14], in assay [15] and in assay [16] was inactive.
`Cc1ccc(C2(O)CN(c3ccccc3C)C3=[N+]2CCS3)cc1` (stereo not given): the activation in [1] was 87% (active); in [2], 76% (active); in assay [10], 43.5% (active). Also, the result in assay [3], in [4], in assay [5], in assay [6], in assay [7] and in assay [8] was inactive. Besides, the compound was called inactive in [9], in [11], in assay [12], in [13], in assay [14] and in assay [15]. The outcome in assay [16] was inactive.
As to `Cc1ccc(-n2cc(CNCC3CC(=O)N(C4CC4)C3)c(-c3cccc(C)c3)n2)cc1` (stereo not given), the values for the activation in assay [1] and in assay [10] were 165% (active) and 52.5% (active), respectively. In addition, the result in assay [2], in [3], in assay [4], in assay [5], in assay [6] and in assay [7] was inactive. Besides, the outcome in [8], in assay [9], in [11], in assay [12], in assay [13] and in assay [14] was inactive. Further, the outcome in [15] and in assay [16] was inactive.
Take `CCOC(=O)C1(CCOc2ccccc2)CCN(Cc2ccc(NC(C)=O)cc2)CC1`: the figures for the activation in [1], in assay [2] and in assay [10] were 146% (active), 68% (active) and 51% (active), respectively. The outcome in assay [3], in [4], in [5], in assay [6], in [7] and in assay [8] was inactive. Moreover, the outcome in [9], in assay [11], in assay [12], in [13], in assay [14] and in assay [15] was inactive. Further, the outcome in [16] was inactive.
For `COc1ccc(C(=O)NC(=S)NNC(=O)c2c(-c3ccccc3)noc2C)cc1`, the activation in assay [1] is 100% (active); in assay [10], 28.5% (active); in [12], 105% (active); in [15] it was 28.5% (active). The result in assay [2], in [3], in [4], in [5], in assay [6] and in [7] was inactive. The result in [8], in assay [9], in assay [11], in assay [13], in assay [14] and in [16] was inactive.
Consider `COc1ccc(C(=O)NC(=S)NNC(=O)CCc2ccccc2)cc1`, for which the activation is 100% (active) in [1], 25% (active) in [10] and 61.1% (active) in assay [12]. Also, the result in [2], in assay [3], in assay [4], in assay [5], in assay [6] and in assay [7] was inactive. Moreover, the result in assay [8], in [9], in assay [11], in assay [13], in assay [14] and in assay [15] was inactive. Also, the result in assay [16] was inactive.
`COC(=O)[C@@]1(Cc2ccc(F)cc2)[C@H]2c3cc(C(=O)N(C)C)n(CCc4ccccn4)c3C[C@H]2CN1C(=O)c1ccccc1`: the activation in [1] is 136% (active); in assay [10], 54% (active). The outcome in assay [2], in assay [3], in [4], in [5], in assay [6] and in assay [7] was inactive. For the same compound, the result in assay [8], in [9], in [11], in assay [12], in assay [13] and in assay [14] was inactive. Besides, the result in [15] and in assay [16] was inactive.
`CC1(C)CC(=O)c2cc(C(=O)NCc3ccco3)c(=O)n(-c3ccc(Cl)cc3)c2C1`: the result in assay [1], in assay [2], in assay [3], in [4], in [5] and in [6] was inactive. The result in assay [7], in assay [8], in [9], in [11], in [12] and in assay [13] was inactive. Moreover, the result in assay [14], in assay [15] and in [16] was inactive. Besides, the activation in assay [10] is 66.5% (active).
On to `Cc1ccccc1OCC(=O)NNC(=S)NC(=O)c1ccco1`, for which the activation in assay [1] was 103% (active); in assay [10], 31.5% (active); in assay [12], 42.5% (active). In addition, the outcome in [2], in assay [3], in assay [4], in assay [5], in assay [6] and in assay [7] was inactive. Besides, the outcome in assay [8], in assay [9], in [11], in assay [13], in assay [14] and in assay [15] was inactive. For the same compound, the result in assay [16] was inactive.
